PubChem BioAssay
Some of the results follow. Activity calls are given as the source filed them. Unless noted, no rule for the calls is given here.

assay: Brca1-Bard1 BiLC signal decrease – luminescence, single concentration, counter-screen for Mdm2/MdmX interaction inhibitor project, confirmation (AID 504668); conditions: Brca1/Bard1 bimolecular luciferase complementation counterscreen, at 8 µM, stronger effect = higher value

Compound	inhibition
CCN1/C(=C\c2ccc3ccccc3[n+]2CC)Sc2cc(C)ccc21	25% (active)
COc1cccc(/C=N/NC(=O)c2[nH]nc3c2CCc2ccccc2-3)c1O	27% (active)
COc1ccc(Nc2ncnc3ccc(Br)cc23)c(OC)c1	24.3% (active)
Clc1cccc(Cl)c1OCCOCCNCc1ccccc1	33% (active)
COC(=O)Cc1[nH]n(-c2nc3ccccc3s2)c(=O)c1C(C)=Nc1ccc(OC)cc1	26.2% (active)

assay: inhibition of PEG-3 promoter luciferase signal – cell-based, HeLa, luciferase reporter, single concentration, confirmation (AID 602417;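 active = at 20 µM dose, 40% or more inhibition averaged across four replicates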); conditions: HeLa PEG-Prom luciferase reporter, luminescence, overnight; at 20 µM; stronger effect = higher value

Compound	inhibition
COc1ccc(Nc2ncnc3ccc(Br)cc23)c(OC)c1	87.9% (active)
COC(=O)Cc1[nH]n(-c2nc3ccccc3s2)c(=O)c1C(C)=Nc1ccc(OC)cc1	86.3% (active)
OCCCNc1nccc(-c2cc(Nc3cccc(Cl)c3)ncn2)n1	97.6% (active)
CC(C)(C)c1ccc(Oc2ccc(N)cc2)cc1	86.3% (active)
